PP5 primary = inhibitors of human protein phosphatase 5 (PP5) | P53041 | purified PP5c, OMFP substrate fluorescence | inhibition, % at 6.7 µM | 320,000 compounds, 0.18% hits | AID 1987;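 active = inhibition above the campaign's mean inhibition across all tested compounds plus 3 SD, cut at about 9.5% in these data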;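 note: 0% = DMSO only and 100% = 100 µM cantharidin control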
CSC inhib = blocks cancer stem cells; cancer stem cell-like cells viability, luminescence; inhibition, % at 7.5 µM; 300,000 compounds, 1.1% hits; AID 2717; in the data active = inhibition above about 75%; tested in HMLE shEcad cells
Calb FLC = C. albicans growth modulation with fluconazole | C. albicans CaCi-2 (fluconazole-resistant clinical isolate) + fluconazole, Alamar Blue growth, 48 h | growth inhibition, % (concentration not given with the values) | 300,000 compounds, 0.57% hits;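 active = growth inhibition above about 58% in most replicates, limit read from the data, passing the limit was not always enough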;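 note: all wells also contain fluconazole at 8 µg/ml as a sub-toxic cotreatment; 0% = median of DMSO wells and 100% = median of geldanamycin control wells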
PP1 inh = counter-screen for PP5 inhibitors: inhibitors of human PP1-alpha | purified PP1alpha, OMFP fluorescence | inhibition, % at 6.7 µM | 320,000 compounds, 0.9% hits | AID 2235;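 active = inhibition above the mean inhibition of all tested compounds plus 3 SD, computed separately for each screening campaign, cut at about 15% in these data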
Mdm2-MdmX inh = human Mdm2/MdmX binding inhibition; SaOS-2 split-luciferase Mdm2/MdmX complementation, luminescence; inhibition, % at 8 µM; 330,000 compounds, 3% hits;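 active = inhibition of at least 50% at 8 µM in the primary screen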
Target sequence (O15151 whole entry, looked up): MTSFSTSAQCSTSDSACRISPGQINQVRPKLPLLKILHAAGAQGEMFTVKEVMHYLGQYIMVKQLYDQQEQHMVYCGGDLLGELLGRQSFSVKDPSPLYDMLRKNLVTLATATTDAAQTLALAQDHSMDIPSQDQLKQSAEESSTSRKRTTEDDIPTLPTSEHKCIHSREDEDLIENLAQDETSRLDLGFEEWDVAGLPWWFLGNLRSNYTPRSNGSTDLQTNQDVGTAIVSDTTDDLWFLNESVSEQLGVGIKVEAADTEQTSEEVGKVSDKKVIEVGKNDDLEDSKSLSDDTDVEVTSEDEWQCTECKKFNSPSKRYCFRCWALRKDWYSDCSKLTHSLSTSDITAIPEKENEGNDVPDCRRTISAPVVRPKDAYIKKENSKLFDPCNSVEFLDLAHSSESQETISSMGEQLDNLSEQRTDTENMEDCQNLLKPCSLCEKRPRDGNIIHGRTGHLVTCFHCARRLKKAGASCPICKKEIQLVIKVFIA
Target sequence (Q00987 whole entry, looked up): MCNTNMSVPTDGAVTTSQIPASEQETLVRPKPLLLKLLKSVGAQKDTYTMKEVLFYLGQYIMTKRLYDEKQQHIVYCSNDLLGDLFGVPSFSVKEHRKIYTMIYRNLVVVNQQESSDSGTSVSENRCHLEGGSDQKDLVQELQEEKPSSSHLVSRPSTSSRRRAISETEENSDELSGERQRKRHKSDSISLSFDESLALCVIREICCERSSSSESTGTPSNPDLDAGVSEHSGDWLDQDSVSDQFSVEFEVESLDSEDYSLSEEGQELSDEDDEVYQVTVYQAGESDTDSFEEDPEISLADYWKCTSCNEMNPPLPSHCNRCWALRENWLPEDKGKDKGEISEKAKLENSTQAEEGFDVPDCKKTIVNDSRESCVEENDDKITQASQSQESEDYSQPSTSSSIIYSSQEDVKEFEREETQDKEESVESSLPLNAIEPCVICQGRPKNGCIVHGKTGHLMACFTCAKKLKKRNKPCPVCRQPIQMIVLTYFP
Beta cell apopt = blocks beta cell apoptosis; INS-1E cytokine-induced death, ATP luminescence, 48 h; percent of positive-control rescue, neutral wells zero; AID 435005; protection from apoptosis, % (test concentration not listed); 300,000 compounds, 0.8% hits;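 active = Every replicate reaches about 75%, or at least half do and their mean reaches it too, limit read from the data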;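 note: 0% = cytokine-treated negative control wells and 100% = positive control rescue; higher means more ATP so stronger rescue from cytokine killing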
Mdm2-MdmX conf = confirmation of human Mdm2/MdmX interaction inhibitors; shares compounds with Mdm2-MdmX inh; Mdm2-MdmX binding, luminescent assay; inhibition, % at 8 µM; 10,000 compounds, 55% hits; AID 489028; in the data active = inhibition above about 40%
FLuc counter = full-length luciferase inhibition in Mdm2/MdmX counter-screen | shares compounds with Mdm2-MdmX inh | inhibition, % at 8 µM | SaOS-2 full-length luciferase counterscreen, luminescence | 6,200 compounds, 77% hits;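 active = mean inhibition at 8 µM reaching about 37%, which flags the compound as non-specific, limit read from the data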;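 note: p53-null SaOS-2 cells with luciferase driven by a doxycycline-inducible promoter; compound on cells about two nights before reading with doxycycline added after day one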
* = called active by the depositor; ? = inconclusive; . = no result shown. This is a sample that favours compounds with a hit; in the whole collection about 4.9% have one here.

SMILES	PP5 primary	CSC inhib	Calb FLC	PP1 inh	Mdm2-MdmX inh	Beta cell apopt	Mdm2-MdmX conf	FLuc counter
CC(C)N1CCc2c(sc(NC(=O)c3cc(-c4cccs4)nc4ccccc34)c2C(N)=O)C1	5	?	-9	3	73*	25	33	.
COc1cccc(-c2nn(C)c3sc(C(=O)NCc4ccco4)cc23)c1	6	-5	-1	1	61*	-2	40*	69*
CCCn1c(SCC(=O)Nc2cccc(S(=O)(=O)N(C)C)c2)nc2ccccc2c1=O	1	7	-3	-2	1	2	.	.
COc1ccc(NC(=O)c2cc3c(CO)cnc(C)c3oc2=Nc2cccc(F)c2)c(OC)c1	-1	17	3	-1	72*	7	74*	28
C[n+]1c(/C=C/c2ccc(O)cc2)ccc2ccccc21	3	5	36	6	-36	11	.	.
COc1cc(Cl)c(C)cc1NC(=O)CN1C(=O)C2CC=CCC2C1=O (stereo not drawn)	.	2	.	.	-4	-6	.	.
C/C=C/c1cc(CN2CCN(c3ccccc3)CC2)c(O)c(OC)c1	-1	22	-4	-7	82*	5	45*	83*
COc1ccc([N+](=O)[O-])cc1NC(=S)NC(NC(=O)C(c1ccccc1)c1ccccc1)C(Cl)(Cl)Cl (stereo not drawn)	1	9	19	8	89*	36	79*	29
Cc1ccc(-n2c(=O)[nH]c3cc(C(=O)NC4CCN(Cc5ccccc5)CC4)ccc3c2=O)cc1	0	-9	-4	2	87*	2	26	.
O=C(NCc1ccco1)C1CCCN(c2nnc(-n3cccc3)s2)C1 (stereo not drawn)	2	-8	-30	-2	0	-5	.	.
CCCc1ccc(C(=O)O/N=C(\N)c2ccccn2)cc1	3	20	0	0	63*	1	70*	61*
CCN(CC(=O)Nc1c(F)cccc1F)C(=O)c1cccc(S(=O)(=O)N2CCCCCC2)c1	-3	-19	.	-4	-24	1	.	.
CCC(=O)c1ccc(OCC(=O)Nc2nc(C)cs2)cc1	.	.	.	.	2	2	.	.
COc1ccccc1-c1oc2ccccc2c1C#CCCO	3	-32	.	-1	4	0	.	.
CCOC(=O)c1c(NC(=O)c2ccccc2N(C)S(=O)(=O)c2ccccc2)sc2c1CCCC2	3	69	-4	3	55*	25	60*	66*
COc1ccc(-c2nc3c(c(SCC(=O)N4CCOCC4)n2)Cc2c(CO)cnc(C)c2O3)cc1	1	8	14	-6	58*	3	28	.
CC(=O)Nc1ccc(NC2=Nc3ccccc3N3C2=Nc2c(c(C)nn2-c2ccccc2)C3c2ccccc2)cc1 (stereo not drawn)	0	-1	-2	-2	84*	58	90*	32
CS(=O)(=O)N(CCc1ccccc1)CC(=O)N1CCN(c2ccc(F)cc2)CC1	3	-19	7	1	-4	2	.	.
COc1ccc(-c2nc(NC(=O)C3CC(=O)N(c4ccc5c(c4)OCCO5)C3)sc2C)cc1 (stereo not drawn)	4	53	0	3	66*	43	58*	36*
COc1cc(-c2cc(C(=O)Nc3cccc(C(C)=O)c3)c3ccccc3n2)cc(OC)c1OC	2	13	9	-2	61*	.	40	82*
Cc1ccccc1NC(=O)c1ccc(CN2CCC(Cc3ccccc3)CC2)cc1	2	-6	1	1	58*	4	35	82*
O=C(Nc1nc(-c2ccc(F)c(F)c2)cs1)Nc1ccc(F)cc1F	1	9	-12	5	83*	61	62*	15
O=C(Nc1ccccc1NC(=O)c1c(F)c(F)c(F)c(F)c1F)c1c(F)c(F)c(F)c(F)c1F	-2	10	12	-4	54*	0	32	41*
